High-throughput results from PubChem.
Many of the other results were omitted from the sample, so hits are more common in it than they were.
CHX counter: counter-screen hit for Shiga toxin inhibitors, cycloheximide; cell reporter, cycloheximide protein synthesis inhibition counterscreen; max response, %; hit rate 12% among 300,000; in the data active means max response mostly above about 13%, no sharp cut-off; inactive means mostly below about 14%; further: read at 38.3 µM for the half of the compounds with a filed dose
AmpC detergent: AmpC beta-lactamase inhibition with detergent present. AmpC hydrolysis of nitrocefin, absorbance 480 nm, 0.01% Triton. P00811. hit rate 0.041% among 370,000. Potency, µM (titrated, usually from 114 µM), most hits filed as inhibitors; further: nearly all actives have a fitted effect of over 25% in size
Target sequence (P00811 whole entry, looked up): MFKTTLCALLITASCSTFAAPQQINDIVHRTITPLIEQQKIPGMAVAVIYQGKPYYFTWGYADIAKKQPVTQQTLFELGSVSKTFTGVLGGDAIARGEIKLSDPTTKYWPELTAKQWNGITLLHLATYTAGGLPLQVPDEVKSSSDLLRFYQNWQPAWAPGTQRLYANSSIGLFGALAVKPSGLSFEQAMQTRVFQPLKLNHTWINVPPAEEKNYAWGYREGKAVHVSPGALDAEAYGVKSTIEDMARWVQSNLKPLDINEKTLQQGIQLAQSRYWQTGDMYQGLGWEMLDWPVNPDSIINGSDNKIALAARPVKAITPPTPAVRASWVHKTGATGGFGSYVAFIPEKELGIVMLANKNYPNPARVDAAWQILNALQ
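20 mM phosphate pH 7.0 + 0.01% (detergent screen) or 0.0001% Triton X-100; 5.3 nM AmpC reagent; cpd preinc 15 min RT; nitrocefin (800 uM stock) to start; A480 q20 s × 4 min; Activity was normalised to no-enzyme and no-compound control wells.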
AmpC no deterg: AmpC beta-lactamase inhibition without detergent; P00811; AmpC nitrocefin hydrolysis, absorbance 480 nm, 0.0001% Triton; hit rate 0.52% among 330,000; Potency, µM (titrated, usually from 57.1 µM), usual class: inhibitors; further: nearly all actives have a fitted effect of over 20% in size
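AmpC (5.3 nM in the dispensed reagent) in 20 mM phosphate pH 7.0 with 0.01% (detergent screen) or 0.0001% Triton X-100 was preincubated with compounds for 15 min at room temperature. Nitrocefin was then added from an 800 uM solution, and hydrolysis was followed at 480 nm.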
Shiga inhibitor: inhibitors of Shiga toxin in Vero cells. Vero cells, Shiga toxin protein synthesis inhibition reporter. hit rate 9.2% among 290,000. inhibition, % at 38.7 µM; in the data active means inhibition mostly above about 28%, no sharp cut-off; inactive means mostly below about 43%
NS1 inh: influenza NS1 inhibition; Potency, µM (top dose mostly 46.1 µM); hit rate 0.4% among 270,000; AID 2326; calls by dose curve; further: actives are rising curves; nearly all actives have a fitted effect of over 50% in size
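A cell-based growth assay was used: compounds that relieve NS1-induced slow growth of budding yeast raise OD600. Assay medium was yeast nitrogen base with ammonium sulphate and -URA supplement, pH 6.0, with 2% galactose.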
Numbers stand for hits. Unless noted, the call rests on the fitted dose curve; in most records, active means well fitted curve in the direction sought with a large enough effect; inconclusive means small, poorly fitted or top-dose-only effect, or another doubt; inactive means no such curve, though single readings can be large; an effect the other way counts as inactive or inconclusive.

How did O=C(CSc1nc2ccccc2s1)N/N=C/c1ccccc1C(=O)O do in these assays?
CHX counter: 52; AmpC detergent: inactive; AmpC no deterg: inactive; Shiga inhibitor: 91; NS1 inh: inactive

How did Cc1nc(NC(=O)COc2ccc(Cl)cc2)sc1C(=O)N(C)C do in these assays?
CHX counter: inactive; AmpC detergent: inactive; AmpC no deterg: inactive; Shiga inhibitor: inactive; NS1 inh: inactive

How did Cc1cccc(C)c1OCc1cc(C(=O)NC2CCC2)no1 do in these assays?
CHX counter: 36.6; AmpC detergent: inconclusive; AmpC no deterg: inactive; Shiga inhibitor: 37.1; NS1 inh: inactive

What do the screens show for `O=C(NC1CC1)c1ccc(-n2cccc2)cc1`?
CHX counter: 62; AmpC detergent: inconclusive; AmpC no deterg: inactive; Shiga inhibitor: inactive

Results for O=C(NCc1ccccc1)c1ccc(S(=O)(=O)NCc2ccco2)cc1 ?
CHX counter: 38; AmpC detergent: inactive; AmpC no deterg: inactive; Shiga inhibitor: 53; NS1 inh: inactive

How did COc1ccc(NC(=O)C2C3CC/C=C\CCC32)cc1 (stereo not drawn) do in these assays?
CHX counter: 24; AmpC detergent: inactive; AmpC no deterg: inactive; Shiga inhibitor: 57; NS1 inh: inactive

How did S=c1[nH]nc(-c2cc(-c3ccccc3)n[nH]2)n1/N=C/C(Br)=C/c1ccccc1 do in these assays?
CHX counter: 27.5; AmpC detergent: inactive; AmpC no deterg: inactive; Shiga inhibitor: 62.6; NS1 inh: inactive

What do the screens show for `CCN1CCN(CC(=O)Nc2nc3ccccc3s2)CC1`?
CHX counter: inactive; AmpC detergent: inconclusive; AmpC no deterg: inactive; Shiga inhibitor: inactive; NS1 inh: inactive

How did Cc1cccc(C)c1OCc1cc(C(=O)N2CCN(c3ccccc3)CC2C)no1 (stereo not drawn) do in these assays?
CHX counter: 16; AmpC detergent: inactive; AmpC no deterg: inactive; Shiga inhibitor: inactive; NS1 inh: inactive

Results for CCOc1ccc2nc(NC(=O)Nc3cccs3)sc2c1 ?
CHX counter: 63; AmpC detergent: inactive; AmpC no deterg: inactive; Shiga inhibitor: 72; NS1 inh: inactive

How did Cc1nnc(NC(=O)c2nc(S(=O)(=O)Cc3ccccc3)ncc2Cl)s1 do in these assays?
CHX counter: 63; AmpC detergent: inactive; AmpC no deterg: inactive; Shiga inhibitor: 86; NS1 inh: inactive

How did N/C(=N\OC(=O)CSc1ccccc1)c1cccc([N+](=O)[O-])c1 do in these assays?
CHX counter: 32.7; AmpC detergent: inconclusive; AmpC no deterg: inactive; Shiga inhibitor: inactive; NS1 inh: inactive

Results for O=C(C1=C(O)/C(=C/c2ccc(O)cc2)CCC1)C(F)(F)F ?
CHX counter: 30.5; AmpC detergent: inactive; AmpC no deterg: inactive; Shiga inhibitor: 43.9; NS1 inh: inactive

How did CN1CCN(C(=O)c2cc3c(s2)-c2ccccc2S(=O)(=O)C3)CC1 do in these assays?
CHX counter: inactive; AmpC detergent: inconclusive; AmpC no deterg: inconclusive; Shiga inhibitor: inactive; NS1 inh: inactive

How did c1ccc(CSc2nnc(-c3ccccn3)n2-c2ccccc2)cc1 do in these assays?
CHX counter: inactive; AmpC detergent: inactive; AmpC no deterg: inactive; Shiga inhibitor: inactive; NS1 inh: inactive

Results for Cc1cc(C(=O)Nc2nnc(C(F)(F)F)s2)cs1 ?
CHX counter: 18; AmpC detergent: inactive; AmpC no deterg: inactive; Shiga inhibitor: inactive; NS1 inh: inactive

How did CCOC(=O)CC1Sc2ccccc2NC1=O (stereo not drawn) do in these assays?
CHX counter: inactive; AmpC detergent: inconclusive; AmpC no deterg: inactive; Shiga inhibitor: inactive; NS1 inh: inactive

What do the screens show for `COc1ccc(OC)c(NC(=O)c2cnn(-c3ccccc3)c2C)c1`?
CHX counter: inactive; AmpC detergent: inactive; AmpC no deterg: inactive; Shiga inhibitor: inactive; NS1 inh: inactive

What do the screens show for `Cc1ccc(-c2noc(CCC(=O)Nc3ccc4c(c3)OCO4)n2)cc1`?
CHX counter: inactive; AmpC detergent: inconclusive; AmpC no deterg: inactive; Shiga inhibitor: inactive; NS1 inh: inactive

Results for O=C(CN1C(=O)COc2ccc(S(=O)(=O)NC3CCCC3)cc21)Nc1ccc(Cl)cc1 ?
AmpC detergent: inactive

Results for Cn1c(=O)c2[nH]c(N3CCN(c4ccccn4)CC3)nc2n(C)c1=O ?
CHX counter: inactive; AmpC detergent: inactive; AmpC no deterg: inactive; Shiga inhibitor: inactive; NS1 inh: inactive

Results for Clc1ccccc1Nc1ncnc(-n2cccc2)n1 ?
CHX counter: 62; AmpC detergent: inactive; AmpC no deterg: inactive; Shiga inhibitor: 131; NS1 inh: inactive

How did Cc1cnc(NC(=O)Cc2cccs2)s1 do in these assays?
CHX counter: 21; AmpC detergent: inactive; AmpC no deterg: inactive; Shiga inhibitor: inactive

Results for CCCCCCC(=O)c1c(O)n(-c2ccccc2OC)c(=O)[nH]c1=O ?
CHX counter: inactive; AmpC detergent: inactive; AmpC no deterg: inactive; Shiga inhibitor: inactive; NS1 inh: inactive

Results for COc1ccc2c(c1)O/C(=C\c1ccco1)C2=O ?
CHX counter: 30; AmpC detergent: inactive; AmpC no deterg: inactive; Shiga inhibitor: inactive; NS1 inh: inactive

What do the screens show for `CN(CCN1CCOCC1)C(=O)c1cc(COc2ccc(F)c(F)c2)on1`?
CHX counter: 34; AmpC detergent: inactive; AmpC no deterg: inactive; Shiga inhibitor: inactive; NS1 inh: inactive

What do the screens show for `COc1cccc(-c2cc(C(=O)Nc3ccc4c(c3)OCCO4)c3ccccc3n2)c1`?
CHX counter: 22.1; AmpC detergent: inactive; AmpC no deterg: inactive; Shiga inhibitor: inactive; NS1 inh: inactive

Results for CN(C1CCCCC1)S(=O)(=O)c1cn(C)c(=O)n(C)c1=O ?
AmpC detergent: inactive; AmpC no deterg: inactive

Results for O=C(Nc1ccccc1F)Nc1ccc([N+](=O)[O-])cc1Cl ?
CHX counter: 9.8; AmpC detergent: inactive; AmpC no deterg: inactive; Shiga inhibitor: 29; NS1 inh: inactive

What do the screens show for `COC(=O)Cn1c(=NC(=O)c2ccc([N+](=O)[O-])s2)sc2cc(Br)ccc21`?
CHX counter: 15; AmpC detergent: inconclusive; AmpC no deterg: inactive; Shiga inhibitor: inactive; NS1 inh: inactive

How did Cc1nc(-c2cccc(N)c2)cs1 do in these assays?
CHX counter: inactive; AmpC detergent: inconclusive; AmpC no deterg: inconclusive; Shiga inhibitor: inactive; NS1 inh: inactive

What do the screens show for `CCCN(CCC)CCCNC(=O)C1CCN(c2nc3ccc(CC)cc3s2)CC1`?
AmpC detergent: inactive

What do the screens show for `Cc1cc(C(=O)COc2cccc(-n3cnnn3)c2)c(C)n1-c1ccccc1`?
CHX counter: 16.5; AmpC detergent: inactive; AmpC no deterg: inactive; Shiga inhibitor: inactive; NS1 inh: inactive

What do the screens show for `Nc1c(C(=O)Nc2ccc3c(c2)OCCO3)nnn1Cc1ccccc1Cl`?
AmpC detergent: inconclusive; AmpC no deterg: inactive

Results for CCc1ccccc1N(C)C(=O)Nc1cn(CC(C)C)c(=O)c2ccccc12 ?
AmpC detergent: inactive
